# Screens from PubChem BioAssay.
# Most compounds without a hit are left out; they make up all but 0.63% or so of the library.
# TCR activator: activators of T cell receptors. primary human leukocytes, anti-CD3, IL-2 HTRF, 48 h. Potency, µM (top dose mostly 9.22 µM), for inactives: at the highest dose activation of IL-2 secretion, usual class: activators. 330,000 tested, under 10 active. AID 504894; active = well fitted activation curve with a large enough effect; inconclusive = small, poorly fitted or top-dose-only effect, or another doubt; inactive = no such curve, though single readings can be large or run the other way; also: % of control where 0% means no effect
#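 IL-2 produced over 48 hr by a-CD3 bead-stimulated primary human leukocytes exposed to compounds was detected with a homogeneous time-resolved FRET immunoassay, 665nm acceptor signal after 320nm excitation.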
# TSHR antag: antagonists of human thyroid stimulating hormone receptor. 330,000 tested, 0.2% active. P16473. AID 504810. TSHR-expressing cells, TSH-stimulated cAMP HTRF, 2 h; active compounds read low. activity change, negative = inhibition, % at 11.5 µM;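 active = activity change below a set negative limit, meaning inhibition stronger than a set level, cut at about -70% in these data; inconclusive = activity change between two set negative limits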; also: % is scaled to controls: 0 for no effect and ±100 for the full control effect
# Target sequence (P16473 whole entry, looked up): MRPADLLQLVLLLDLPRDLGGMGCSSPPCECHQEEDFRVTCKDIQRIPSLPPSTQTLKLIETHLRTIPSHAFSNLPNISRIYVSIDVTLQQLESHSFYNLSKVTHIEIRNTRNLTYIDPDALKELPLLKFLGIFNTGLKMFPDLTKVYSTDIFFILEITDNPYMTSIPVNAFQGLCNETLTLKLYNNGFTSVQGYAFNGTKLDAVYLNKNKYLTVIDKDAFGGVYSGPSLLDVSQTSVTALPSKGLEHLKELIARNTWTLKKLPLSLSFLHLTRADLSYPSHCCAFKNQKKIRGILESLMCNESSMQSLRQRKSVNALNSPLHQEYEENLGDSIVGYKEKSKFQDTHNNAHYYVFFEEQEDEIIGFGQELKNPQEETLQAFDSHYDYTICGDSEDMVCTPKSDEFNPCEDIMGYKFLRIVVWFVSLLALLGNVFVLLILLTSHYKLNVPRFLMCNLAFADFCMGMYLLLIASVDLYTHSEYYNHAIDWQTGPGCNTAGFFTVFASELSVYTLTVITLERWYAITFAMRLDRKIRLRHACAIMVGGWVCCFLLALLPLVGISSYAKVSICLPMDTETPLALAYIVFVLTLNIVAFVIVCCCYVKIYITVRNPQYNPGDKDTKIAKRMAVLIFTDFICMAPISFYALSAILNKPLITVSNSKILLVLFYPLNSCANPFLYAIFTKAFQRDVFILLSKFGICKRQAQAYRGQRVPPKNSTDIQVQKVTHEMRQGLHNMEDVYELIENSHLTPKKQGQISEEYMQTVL
#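 TSHR-expressing cells were treated with compounds, then stimulated with TSH at EC80 (4nM final) for 2 hours at 37 deg C. Cellular cAMP was measured by HTRF competition between lysate cAMP and cAMP-d2 for a cryptate-labelled anti-cAMP antibody.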
# gsp antagonist: antagonists of gsp mutant (McCune-Albright syndrome) | 340,000 tested, 0.4% active | gsp-mutant cells, cAMP HTRF, 30 min | Potency, µM (top dose mostly 76.9 µM), without a hit: at the top dose activity change, negative = inhibition, usual class: inhibitors; calls by dose curve; cell line not stated here;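 also: intracellular cAMP measured with PDE inhibitor Ro 20-1724 present during compound exposure; potency is read from the fitted curve at half-maximal effect; % is scaled to controls: 0 for no effect and ±100 for the full control effect; nearly all actives have a fitted effect of over 65% in size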
#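 Cells, 2000/well, grown 16–24 h in DMEM 10% FBS with 0.5 mg/ml G418, then compounds plus […] (300 uM addition stock), 30 min at 37C. cAMP read by HTRF (cAMP-d2 and anti-cAMP antibody-K in lysis buffer) after 30 min RT.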
# gsp agonist: agonists of gsp mutant (McCune-Albright syndrome); gsp mutant cells, cAMP HTRF, 30 min; Potency, µM (doses to about 76.9 µM), without a hit: at the top dose activation (cAMP increase), hits mostly activators; 340,000 tested, 0.13% active; AID 624287; active = well fitted activation curve with a large enough effect; inconclusive = small, poorly fitted or top-dose-only effect, or another doubt; inactive = no such curve, though single readings can be large or run the other way; cell line not stated here;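 also: phosphodiesterase inhibitor Ro 20-1724 added with compounds to block cAMP breakdown; potency is read from the fitted curve at half-maximal effect; nearly all actives have a fitted effect of over 60% in size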
#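 Cells stably selected in G418 were plated at 2000/well, grown 16-24 hr, then given compounds in DMSO with the PDE inhibitor […] (300 uM solution added) for 30 min at 37C; cAMP was read by HTRF.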
# Pin1 inhibitor: human Pin1 inhibition; Q13526; Pin1 FP peptide displacement, HiFluor488, 10 min; Potency, µM (series often up to 115 µM), for the others: at the top dose activity, negative = inhibition, hits mostly inhibitors; 390,000 tested, 0.009% active; AID 504891; active = well fitted inhibition curve with a large enough effect in the polarisation, with a control signal flat, not every such curve was filed as active; inconclusive = small, poorly fitted or top-dose-only effect, or effect the other way, or a change in a side signal; inactive = no such curve, though single readings can be large or run the other way; the % refers to the polarisation; also: potency is read from the fitted curve at half-maximal effect; % is scaled to controls: 0 for no effect and ±100 for the full control effect
# The depositor's hits bear a star; ? = inconclusive; . = not tested or not shown; [ ] = dose if it differs, or a comment.
SMILES,TCR activator,TSHR antag,gsp antagonist,gsp agonist,Pin1 inhibitor
COc1ccc(C2=NCC(CSc3nnc(-c4ccc5c(c4)OCO5)o3)S2)cc1 (centres undefined),1%,-16,28µM*,?,40%
COc1cc(CCC(=O)Nc2ccc(Cl)c(C(F)(F)F)c2)cc(OC)c1OC,-1%[46.1 µM],-4,-28%,?,-2%
CNC(=S)N1CCc2cc(OC)c(OC)cc2C1COc1ccc(F)cc1 (centres undefined),-5%,-12,-28%,-7%,-5%
O=C(Nc1ccc(F)cc1)c1nc(S(=O)(=O)Cc2ccccc2)ncc1Cl,-2%,?,40µM*,-37%,15%
CCOCCCNS(=O)(=O)c1ccc(NC(=O)c2ccc([N+](=O)[O-])cc2Cl)cc1,-3%[46.1 µM],5,-10%,3%[15.4 µM],2%
COc1cccc(N2CCN(C(=O)c3ccc(CS(=O)Cc4ccccc4Cl)o3)CC2)c1 (centres undefined),-4%,-9,-15%,-68%,-2%
Cc1nn(C)c(C)c1S(=O)(=O)N1CCCC(C(=O)N2CCN(c3ccc(Cl)cc3)CC2)C1 (centres undefined),0%,-9,?,-1%,0%
COc1ccc(CN2C(=O)c3cccnc3C2=O)cc1S(=O)(=O)N1CCCCC1C (centres undefined),-12%,50,29%,7.1µM*,-4%
Cc1cccnc1CN1CCN(C(=O)c2cc(COc3ccc4ncccc4c3)on2)CC1,-5%,-16,32µM*,0%[15.4 µM],8%
CCOC(=O)CSc1cc(=O)n(C)c2cc(Cl)ccc12,4%,2,-19%,16µM*,-1%
COc1ccc(N=C2SC(C(=O)N3CCN(c4ccccc4)CC3)CC(=O)N2C)cc1 (centres undefined),-7%,7,-8%,?,8%
COCCCn1c(=O)c2sccc2n(Cc2cccc(C)c2)c1=O,1%,-131*,-4%,?,0%
CC(C)Cn1c(N)c(C(=O)COC(=O)c2ccc(Br)cc2)c(=O)n(C)c1=O,1%,-26,35µM*,?,27%
Cc1csc(NC(=O)c2ccc3ccccc3n2)n1,-9%,-1,-12%,-10%[15.4 µM],12%
COc1cccc(C(=O)C2CCCN(C(=O)CCc3scnc3C)C2)c1 (centres undefined),5%,-9,-7%,12%[15.4 µM],-4%
Cc1ccc(-c2nc(CS(=O)CC(=O)NCc3ccco3)c(C)o2)cc1 (centres undefined),-3%,-3,7%,-8%,-9%
Cc1nn(-c2ccccc2)c(Cl)c1C(=O)N1CCN(c2ncnc3c2cnn3-c2ccccc2)CC1,0%,?,13µM*,22%,18%
COCCNC(=O)C(c1ccc(O)cc1)N(Cc1ccccc1)C(=O)CCC(=O)Nc1nccs1 (centres undefined),-2%,-3,-12%,-6%[15.4 µM],-11%
CC(C)NC(=O)C1CCN(C(=O)c2cc3sccc3n2Cc2ccc(F)cc2)CC1,0%,-13,32µM*,2%,4%
COc1ccc(CNS(=O)(=O)c2cc(CN3C(=O)c4cccnc4C3=O)ccc2OC)cc1,-1%,53,15%,11µM*,0%
O=C(CSc1n[nH]c(-c2ccco2)n1)Nc1ccc(Br)cc1,1%,-11,5%,-19%[15.4 µM],?
O=C(COC(=O)c1c2ccccc2cc2ccccc12)Nc1ncc(C(F)(F)F)cc1Cl,-3%,-3,-1%,25µM*,17%
O=[N+]([O-])c1ccc(COc2ccc(CN3CCOCC3)cc2)cc1,-2%,.,16%,.,2%
COc1ccc(/C=C2/SC(=S)NC2=O)cc1OCc1ccccc1,.,-41,?,-5%[15.4 µM],10%
Cc1cc(C)n2nc(C)c(Br)c2n1,-6%,9,-14%,3%[15.4 µM],-4%
SMILES,TCR activator,TSHR antag,gsp antagonist,gsp agonist,Pin1 inhibitor
CCOc1ccc(C(=O)Nc2ccc(C(F)(F)F)n(C)c2=O)cc1,1%,-1,3%,28µM*,0%
Cc1cc2c3c(ccc(C)c3n1)N=CN2c1ccccc1,-2%,9,0%,?,-2%
O=C(CSc1ncnc2ccccc12)Nc1cccc(S(=O)(=O)N2CCCC2)c1,3%,5,9%,?,6%
Cc1ccc(CNC(=O)CN2C(=O)COc3ccc(S(=O)(=O)N4CCC(C)CC4)cc32)cc1,.,.,.,.,-1%
Cn1c(=O)cc(SCC(=O)NCc2ccc(F)cc2)c2ccc(Cl)cc21,.,.,.,.,-1%
O=C(c1cccs1)N1CCN(c2nnc(-c3ccccc3)c3ccccc23)CC1,2%,-11,-49%,-2%[15.4 µM],-1%
Cc1ccc(S(=O)(=O)CCC(=O)c2cccc([N+](=O)[O-])c2)cc1,.,-105*,10%,-5%[15.4 µM],-3%
CN1CCN(CC(=O)O)CC1,2%,1,13%,20µM*,-6%
Cc1ccccc1C(=O)Nc1nc(-c2nnn(-c3ccc(C(C)C)cc3)c2C)ns1,.,.,.,.,1%
O=C(O)[C@@H]1[C@@H]2C[C@@H]2CN1c1ncccc1[N+](=O)[O-],5%,11,8%,-18%[15.4 µM],-16%
CCCOC(=O)c1ccc(-c2c(C)noc2-c2ccc(OC)cc2O)o1,-7%,4,32µM*,5%,?
COc1ccc(-c2nc3ccccn3c2NCc2ccc3c(c2)OCO3)cc1,2%[46.1 µM],38,-8%,?,0%
COc1ccc(C2=NS(=O)(=O)N(C)C(C(=O)Nc3ccc(C(C)=O)cc3)=C2)cc1OC,1%,-24,32µM*,35%,?
CN(CCCNC(=O)CSc1cc(=O)n(C)c2cc(Cl)ccc12)Cc1ccccc1,3%,0,0%,18µM*,1%
CN(C)c1ccc(/C=C/c2ccc3c4ccccc4ccc3[n+]2-c2ccccc2)cc1,17%,-48,40µM*,-5%[15.4 µM],43%
NC(=O)CC(NC(=O)Cc1ccc(Br)cc1)c1ccc(NCCc2ccc(Cl)cc2)c([N+](=O)[O-])c1 (centres undefined),13%,0,6%,.,33%
Cc1nn(-c2ccc(N3CCOCC3)nn2)c(C)c1CCC(=O)NCc1ccccc1F,-4%,-105*,16%,28%,-6%
Cc1ccc(-c2nn(-c3ccccc3)cc2/C=N/NC(=O)c2ccc(Br)o2)cc1,2%,-21,32µM*,0%,4%
CCCNS(=O)(=O)c1cc(CN2C(=O)c3cccnc3C2=O)ccc1OC,2%,11,3%,32µM*,-4%
Cc1cc([N+](=O)[O-])nn1CCCC(=O)Nc1sc2c(c1C(N)=O)CCC(C)C2 (centres undefined),1%[46.1 µM],-3,11%,-28%,-4%
CSc1nc(N)nc(SCC(=O)Nc2cccc(F)c2)c1C#N,-5%[46.1 µM],-14,28µM*,-2%,-6%
COc1cccc(C2/C(=C(\O)c3ccc4c(c3)OCCO4)C(=O)C(=O)N2c2nnc(C)s2)c1 (centres undefined),1%,7,-10%,8.9µM*,3%
c1ccc(-c2cc3c(N4CCCCC4)ncnc3s2)cc1,1%,-29,-15%,5%,1%
CCOC(=O)C1CCN(C(=O)CN2C(=O)CSc3ccc(S(=O)(=O)N4CCOCC4)cc32)CC1,9%,-13,5%,3.5µM*,2%
O=C1Nc2ccccc2C12OCC(COc1ccc(Cl)cc1)O2 (centres undefined),-3%,-24,-25%,8%,1%
O=C(Nc1ccc([N+](=O)[O-])cc1Cl)c1cc(Cl)ccc1O,-2%,-91*,2µM*,.,-6%
